Source: PubChem BioAssay (National Center for Advancing Translational Sciences (NCATS))
In the library only some 8.7% were active in any assay of this set; here they are far more common.
HP1b chromo inh – blocks HP1-beta chromodomain binding to methylated histone tails; Potency, µM (titrated, usually from 114 µM), actives largely listed as inhibitors; AlphaScreen HP1-beta / biotin-H3K9me3 peptide binding; P83916; 390,000 compounds, 0.56% hits; AID 540317; further: nearly all actives have a fitted effect of over 70% in size
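HP1-beta protein (50 nM final) preincubated 30 min at room temperature with biotinylated H3(1-18)K9me3 peptide (50 nM) in PBS pH 7.4, 0.01% Tween-20, then compound added for 30 min. AlphaScreen streptavidin donor/nickel chelate acceptor beads (10 ug/mL final), 30 min dark, luminescence read.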
BAZ2B inh – BAZ2B (human) inhibition | AlphaScreen BAZ2B-H3K14Ac peptide displacement | Potency, µM (titrated, usually from 114 µM), most hits filed as inhibitors | 360,000 compounds, 4.4% hits; further: nearly all actives have a fitted effect of over 60% in size
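Protein-peptide AlphaScreen: BAZ2B 50 nM, b-H3K14Ac 50 nM, 1x PBS pH 7.4 + 0.01% Tween-20. Preincubation 30 min RT; cpd 30 min RT (top 110 uM); beads 20 min RT, light-protected.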
JMJD2A Tudor – blocks the human JMJD2A Tudor domain; AlphaScreen JMJD2A-Tudor / H3K4me3 peptide binding; O75164; Potency, µM (top dose mostly 114 µM), most hits filed as inhibitors; 390,000 compounds, 4.4% hits; AID 504339; further: nearly all actives have a fitted effect of over 50% in size
12-LOX inh – inhibitors of human 12S-lipoxygenase ALOX12. Potency, µM (doses to about 108 µM), hits mostly inhibitors. 580,000 compounds, 1.1% hits. P18054. purified 12hLO, xylenol orange hydroperoxide absorbance
Target sequence (P18054 whole entry, looked up): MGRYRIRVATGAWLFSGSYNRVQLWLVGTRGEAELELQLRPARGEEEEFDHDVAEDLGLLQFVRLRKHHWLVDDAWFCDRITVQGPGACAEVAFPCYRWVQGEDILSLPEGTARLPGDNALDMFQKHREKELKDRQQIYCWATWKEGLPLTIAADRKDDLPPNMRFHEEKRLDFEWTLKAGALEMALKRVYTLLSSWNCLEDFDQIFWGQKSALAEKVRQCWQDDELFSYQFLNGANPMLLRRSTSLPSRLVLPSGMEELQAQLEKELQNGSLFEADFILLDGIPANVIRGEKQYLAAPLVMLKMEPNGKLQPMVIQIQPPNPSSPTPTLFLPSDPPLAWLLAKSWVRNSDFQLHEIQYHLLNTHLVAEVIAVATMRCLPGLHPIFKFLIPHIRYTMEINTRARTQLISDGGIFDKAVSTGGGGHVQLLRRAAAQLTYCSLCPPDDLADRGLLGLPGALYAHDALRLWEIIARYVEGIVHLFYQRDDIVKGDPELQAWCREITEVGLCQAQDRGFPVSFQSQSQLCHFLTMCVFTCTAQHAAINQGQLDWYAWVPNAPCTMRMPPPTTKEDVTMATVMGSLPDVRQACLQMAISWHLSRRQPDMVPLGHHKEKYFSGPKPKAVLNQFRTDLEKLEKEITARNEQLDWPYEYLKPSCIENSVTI
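Purified human 12hLO (150 nM final) in 25 mM Hepes, 0.01% Triton X-100, pH 7.0 was preincubated 15 min at room temperature with compound. Then 40 uM arachidonic acid was added, 30 min. Hydroperoxide was read by Fe-XO absorbance ratio 573/405 nm.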
G9a inh – inhibitors of human histone lysine methyltransferase G9a; G9a H3K9 monomethylation, AlphaScreen, 2 h; 350,000 compounds, 8.8% hits; Potency, µM (series often up to 102 µM), usual class: inhibitors; Q96KQ7; AID 504332; further: nearly all actives have a fitted effect of over 75% in size
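Methyltransferase reactions run at room temperature for 2 h (20 nM enzyme, 500 nM biotin-H3K9 peptide, 20 uM SAM) after a 15 min compound preincubation; product detected by AlphaScreen beads and anti-H3K9me1 antibody.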
Sfp PPTase inh – inhibitors of Bacillus subtilis Sfp phosphopantetheinyl transferase | Q9F4F7 | Biochemical Sfp PPTase activity, qHTS | Potency, µM, usual class: inhibitors | 310,000 compounds, 3.5% hits | AID 1490;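 further: the enzyme is Sfp with the accession as filed and its product quenches rhodamine fluorescence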
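Buffer: 50 mM Hepes-Na pH 7.6, 10 mM MgCl2, 0.01% Nonidet P-40, 0.01% BSA. Enzyme 15 nM, pre-exposed to compound 15 min; substrates then added and fluorescence change tracked over 30 min.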
Numbers stand for hits; - = inactive; ? = inconclusive; . = no result given; ! = not confirmed by another sample; [ ] = dose if it differs, or a comment. The call rests on the fitted dose curve; in most records, active means well fitted curve in the direction sought with a large enough effect; inconclusive means small, poorly fitted or top-dose-only effect, or another doubt; inactive means no such curve, though single readings can be large; an effect the other way counts as inactive or inconclusive.

SMILES | HP1b chromo inh | BAZ2B inh | JMJD2A Tudor | 12-LOX inh | G9a inh | Sfp PPTase inh
COCc1cc(N2CCc3onc(-c4cccc5ccccc45)c3C2)ncn1 | . | . | . | - | . | .
COc1ccc(Nc2cc(C)nc3nc(C)nn23)cc1Cl | - | - | - | - | 89µM | -
Cc1nn(-c2ccccc2)c(C)c1C1C(C#N)=C(N)Oc2n[nH]c(C)c21 (centres undefined) | - | - | - | - | ? | -
CCN(Cc1cccs1)C(=O)c1[nH]c2c(c1C)C(=O)CCC2 | . | . | . | - | . | .
COc1ccc(N2CCN(Cc3cccn3-c3nnc(N4CCN(C5CCCCC5)CC4)s3)CC2)cc1 | ? | ? | 50.1µM | - | ? | .
COc1cc(CNCc2ccccn2)ccc1OCC(N)=O | - | 14µM | 50µM | - | 2.2µM | 89µM
COCCN1CCN(C[C@@H]2C=C(C)[C@H](Cc3nnc(-c4ccc(N(C)C)cc4)o3)C[C@H]2C(C)C)CC1 | . | . | . | - | . | .
Cc1ccc(C(=O)N/C(=C\c2cn(S(=O)(=O)N(C)C)c3ccccc23)C(=O)NCCCn2ccnc2)cc1 | 50µM! | ? | ? | - | - | -
O=S1(=O)CCN(CCCc2ccccc2)CC1 | . | . | . | - | . | .
C=CCNC(=O)CN1CCC(O)(c2ccccc2)CC1 | - | - | - | - | - | -
CNCc1ccccc1Sc1ccc(O)c(O)c1 | ? | ? | 79µM | - | 13µM | ?
COc1cccc(Nc2nc(-c3cccc(N4C(=O)c5ccccc5C4=O)c3)cs2)c1 | ? | ? | ? | ? | 14µM | -
O=C(Sc1ccc(Cl)cc1)c1ccccc1F | . | . | . | - | . | .
Cc1ccc(-c2nnn(CC(=O)N3CCCCC3)n2)o1 | - | - | - | - | - | -
Cc1ccc(OCCN2C(=O)S/C(=C\c3ccc(C)o3)C2=O)cc1 | - | ? | - | ? | 32µM | 18µM
Brc1ccccc1/C=N/N(c1ccccc1)c1ccccc1 | . | . | . | - | . | .
Cc1ccc(CNCc2ccco2)cc1 | - | 56µM | 28µM | ? | 22µM | -
Cc1[nH]n(-c2ccccc2)c(=O)c1-c1ccc(Cl)cc1 | - | - | 79.4µM | - | 14.1µM | -
CC(C)S(=O)(=O)c1csc(C(=O)NN)c1Cl | - | - | - | ? | 45µM | ?
C#CCOCCOCCOCCNc1nc(N2CCN(C(=O)[C@H](CCCCN)n3cc([C@@H](N)CC(C)C)nn3)CC2)nc(N2CCN(C(=O)[C@H](Cc3ccc(O)cc3)n3cc([C@@H](N)CC(C)C)nn3)CC2)n1 | - | 56µM | 79µM | . | -[12.7 µM] | -
Cc1c(C(=O)Nc2nc3ccccc3[nH]2)oc2ccc(Br)cc12 | - | - | - | - | - | 14.1µM
COc1ccc(N(CC(=O)Nc2cccc(C(C)=O)c2)S(=O)(=O)c2ccc(NC(C)=O)cc2)cc1 | - | - | - | - | . | -
COc1cccc(CC(=O)N2CCC3(CC2)NC(=O)N(c2cccc(F)c2)N3)c1 | . | . | . | 5.01µM | . | .
CC1CC(C)(C)NC(=S)S1 (centres undefined) | - | - | - | ? | 8.9µM | 50µM
CCCCn1c(=O)[nH]c(=O)c2c1nc(-c1csnn1)n2CCC(C)C | . | . | . | - | . | .
SMILES | HP1b chromo inh | BAZ2B inh | JMJD2A Tudor | 12-LOX inh | G9a inh | Sfp PPTase inh
COc1ccc(C(=O)NCC(=O)N2CCN(c3ccccn3)CC2)c(C)c1 | . | . | . | - | . | .
Cc1cc(=O)oc2cc(OCC(=O)NCc3cccnc3)c(Cl)cc12 | . | . | . | - | . | .
CCCCN(C(=O)CSc1nnc(-c2ccc(Cl)cc2)o1)c1c(N)n(CC(C)C)c(=O)[nH]c1=O | - | - | - | ? | 1µM | .
COc1ccc(OC)c(C2C(C#N)=C(N)Oc3c2c(C)nn3-c2cccc(Cl)c2)c1 (centres undefined) | - | 39.8µM | 50.1µM | ? | 39.8µM | -
Nc1nc(N)c2cc(CNc3ccc(Cl)c(Cl)c3)ccc2n1 | . | . | . | 5.6µM | . | .
COc1cccc(N2CCN(Cc3ncc(-c4ccccc4)o3)CC2)c1 | - | - | - | - | ? | -
O=C(N/N=C/c1ccc2c(c1)OCO2)c1cc(-c2ccc(F)cc2)nc2ccccc12 | - | - | - | - | - | 45µM
CCN1CCC2(CC1)Cc1ccccc1CN(C(=O)CCC(=O)O)C2 | . | . | . | -[6.33 µM] | . | .
NC(=O)COc1ccc(/C(Cc2ccccc2)=N/O)c(O)c1 | . | . | . | - | . | .
N/C(=N\OC(=O)c1csnn1)c1ccc(C(F)(F)F)cc1 | - | - | - | ? | 17.8µM | 56.2µM
COc1ccc(-c2c(C)c3ccc(OC(C)=O)c(C)c3oc2=O)cc1 | . | . | . | - | . | .
COc1ccc(CNC(=O)C(C)Sc2ccc(S(=O)(=O)N3CCOCC3)cn2)cc1 (centres undefined) | - | - | - | - | 32µM | .
CCOC(=O)c1noc2nc(C)nc(Nc3cccc(C(F)(F)F)c3)c12 | . | . | . | - | . | .
COc1ccccc1NC(=O)N1CC2CC(C1)[C@H]1CCCC(=O)N1C2 (some centres undefined) | . | . | . | - | . | .
CCCN1CCCC12Cc1ccccc1CN(C(=O)C(C)C)C2 (centres undefined) | . | . | . | - | . | .
CCOc1ccc(NC(=O)C2CC(=O)N(Cc3ccco3)C2)cc1 (centres undefined) | - | - | - | - | -[12.7 µM] | .
COc1ccc(-c2cc(C(=O)Nc3ccc(Cl)cc3Cl)c3ccccc3n2)cc1OC | - | - | - | - | - | 35.5µM
CC(C)c1ccc(NC2CCCN(C(=O)c3ccc(N4CCOCC4)cc3)C2)cc1 (centres undefined) | - | ? | ? | - | - | -
O=C(Cc1ccc(Cl)c(Cl)c1)Nc1ccccc1N1CCOCC1 | - | . | - | - | 79µM | -
CC(=O)Nc1ccc(C)cc1 | - | - | - | - | -[0.501 µM] | .
Cc1c(NC(=O)C2CC=CCC2C(=O)O)c(=O)n(-c2ccccc2)n1C (centres undefined) | - | 79µM | - | - | -[12.7 µM] | -
Cn1c(CC2C(=O)Nc3ccc(Br)cc32)nc2ccccc2c1=O (centres undefined) | - | - | - | - | 50.1µM | -
CCCN1C(=O)S/C(=C/c2ccc(N3CCOCC3)o2)C1=O | - | ? | - | ? | -[12.7 µM] | 1.3µM
CCn1c2ccccc2c2cc(NC(=O)COC(=O)c3ccc(O)cc3)ccc21 | - | - | - | - | ? | .
CN(C)c1ccc(-c2nn3c(-c4ccc(Cl)cc4)nnc3s2)cc1 | - | - | - | - | - | -
SMILES | HP1b chromo inh | BAZ2B inh | JMJD2A Tudor | 12-LOX inh | G9a inh | Sfp PPTase inh
COc1ccc(N(C)C(=O)Nc2ccc3nsnc3c2)cc1 | - | - | - | - | - | -
CC1Oc2ccc(NC(=O)c3cccs3)cc2CN(Cc2ccc(F)cc2)C1=O (centres undefined) | . | . | . | - | . | .
CCOC(=O)c1sc2cccc(F)c2c1S(=O)(=O)N1CCN(c2cccc(Cl)c2)CC1 | - | ? | - | ? | 8.91µM | .
CN1CCN(c2nc3ccccc3nc2NS(=O)(=O)c2cc(Cl)ccc2Cl)CC1 | . | . | . | - | . | .
O=C(O)c1ccc(/C=N/N2CCN(Cc3cccc4ccccc34)CC2)cc1 | - | - | - | - | 45µM | -
COc1cc(/C=C2/CCCC(C(=O)C(F)(F)F)=C2O)ccc1O | - | ? | - | - | - | -
Cc1cc(C)c(S(=O)(=O)/N=C2\C=C(Nc3ccc(C(=O)O)cc3)C(=O)c3ccccc32)c(C)c1 | ? | 8.91µM | 31.6µM | - | 10µM | 50.1µM
